# Results taken from PubChem BioAssay AID449 (The Scripps Research Institute Molecular Screening Center, 2006).
# Screen size: about 56,000 compounds; about 320 (0.57%) were called active. The sample holds actives, similar compounds and a random draw of the others, so the mix is not that of the screen.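 How the source made its calls: active means activation above a cutoff set at the mean activation of all tested compounds plus 3 SD (cut at about 54% in these data); inactive means the rest, inconclusive results apart.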
# Target: Sphingosine 1-phosphate receptor 1 (Homo sapiens) (UniProt P21453)
# Sequence (P21453 whole entry, looked up): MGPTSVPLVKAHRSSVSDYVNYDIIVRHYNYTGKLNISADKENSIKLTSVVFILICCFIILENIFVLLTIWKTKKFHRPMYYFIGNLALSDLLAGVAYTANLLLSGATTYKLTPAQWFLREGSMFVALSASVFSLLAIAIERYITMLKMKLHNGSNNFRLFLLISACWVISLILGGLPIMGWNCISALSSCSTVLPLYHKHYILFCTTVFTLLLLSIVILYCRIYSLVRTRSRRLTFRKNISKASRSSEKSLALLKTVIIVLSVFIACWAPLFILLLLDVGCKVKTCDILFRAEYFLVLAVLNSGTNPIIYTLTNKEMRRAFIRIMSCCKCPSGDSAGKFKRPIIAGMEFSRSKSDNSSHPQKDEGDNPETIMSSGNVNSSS
# Experiment: activation or potentiation of human S1P1 signaling – cell-based, primary and confirmation screens, CRE-bla reporter, primary screen (AID 449);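 further: forskolin at 4 µM as EC80 and the EC20 agonist is SEW2871; 100% = SEW2871 at its EC100 plus forskolin at EC80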
# Details: S1P1 CRE-bla cells, forskolin, beta-lactamase FRET, potentiator mode, at 9.5 µM, stronger effect = higher value, 100% = saturating reference agonist, 0% = basal, S1P1 agonist co-added at EC20, 2 nM
# [1] = measured here: confirmation screen, triplicate average
SMILES,activation,activation [1]
CCOC(=O)C1C(=O)C=C(c2ccc(OC)cc2)CC1c1ccco1 (centres undefined),91.1% (active),86.3%
CC(C)(C)Nc1c(N)c(=O)oc2ccccc12,9.1% (inactive),–
COC(=O)Cc1c(C)c2ccc(OCC(=O)NCc3ccc4c(c3)OCO4)cc2oc1=O,-1.6% (inactive),–
C=CCOc1nc2c(c(=O)n(C)c(=O)n2C)n1Cc1ccc(Cl)cc1Cl,2.7% (inactive),–
CC1Cc2ccccc2N1C(=O)CSc1nnc(-c2ccc(S(=O)(=O)N3CCCCC3)cc2)o1 (centres undefined),-18.5% (inactive),–
O=C(c1cc(-c2ccc(O)cc2)on1)N1CCCc2ccccc21,15.4% (inactive),–
CCC1(C)N(O)C(C)(C)C(c2ccc(OC)cc2)=[N+]1[O-] (centres undefined),-9.9% (inactive),–
Cc1cccc(-c2noc(-c3ccc(F)cc3)n2)c1,1% (inactive),–
CCOc1cc(/C=N/n2cnnc2)c(Br)cc1O,-9.1% (inactive),–
CC(=O)N1CCN(c2cccc(C)c2C)CC1,-9.6% (inactive),–
O=C(NC1CCN(Cc2ccccc2)CC1)c1ccccc1F,-25.4% (inactive),–
Cc1cc(/C=N/n2cnnc2)c(C)n1-c1cccc(C(=O)O)c1,-16.1% (inactive),–
COc1ccc(OC)c(C(=O)c2coc3ccc(OC)cc23)c1,7.5% (inactive),–
Cc1ccc(C2CC(c3cccc(Br)c3)n3nc(N)nc3N2)cc1 (centres undefined),-10.7% (inactive),–
O=C(O)CN(Cc1ccco1)S(=O)(=O)c1ccccc1,-18.7% (inactive),–
CCN(Cc1cc2cc(C)ccc2[nH]c1=O)S(=O)(=O)c1ccccc1,26.9% (inactive),–
Cc1cc(OCCN2CCCC2)ccc1C(C)C,-14.6% (inactive),–
COc1ccc(N2C(=O)C3CCCN3C2c2cccc(OC)c2)cc1 (centres undefined),5.4% (inactive),–
COc1ccc(-n2nc3c(c2NC(=O)Cc2cccc(C)c2)CS(=O)C3)cc1 (centres undefined),-1.3% (inactive),–
C#CCN1CC(C)/C(=N/O)CC1C (centres undefined),-13.4% (inactive),–
CCOC(=O)c1sc(/N=C/Nc2nc(C)c(C(=O)OCC)s2)nc1C,11.8% (inactive),–
CN(C)c1ccnc2sc3c(=O)n(Cc4ccccc4)cnc3c12,75.3% (active),84.4%
Cc1cccc(NC(=O)COc2ccccc2C)n1,15.3% (inactive),–
O=S(=O)(Nc1ccc2nc(-c3ccco3)[nH]c2c1)c1ccccc1,5.9% (inactive),–
CCC(C(=O)Nc1ncccn1)(C(F)(F)F)C(F)(F)F,-4.8% (inactive),–

SMILES,activation,activation [1]
CCOC(=O)C1CCN(c2ncnc3c2oc2ccc(Br)cc23)CC1,3.6% (inactive),–
COc1cc(-c2noc(C3CCCN(S(=O)(=O)c4cccc(Cl)c4)C3)n2)cc(OC)c1OC (centres undefined),91.7% (active),85.9%
CCN1CCCC1CNc1ncnc2c1[nH]c1ccc(F)cc12 (centres undefined),4.2% (inactive),–
COC(=O)c1c(NC(=O)CCN2CCOCC2)sc2c1CCCC2,-4.7% (inactive),–
COc1cccc(N(CC(=O)Nc2cccc(F)c2)S(C)(=O)=O)c1,13.1% (inactive),–
O=C(CCCOc1ccccc1)Nc1cccc(C(=O)O)c1,2.3% (inactive),–
CCCCn1c(CCCNC(=O)CC)nc2ccccc21,-7% (inactive),–
c1csc(-c2cn3c(n2)SCC3)c1,-25.6% (inactive),–
Cc1ccccc1OCC(=O)Nc1ccc(N2CCN(C(=O)C(C)C)CC2)c(Cl)c1,92.5% (active),68.2%
COc1ccc(CCNC(=O)CCn2c(=O)oc3ccccc32)cc1OC,-30% (inactive),–
CN1C(=O)CC(N2CCN(c3ccccn3)CC2)C1=O (centres undefined),-14.2% (inactive),–
COc1ccc(C2C(C#N)=C(N)Oc3cc(N)ccc32)cc1OC (centres undefined),-18% (inactive),–
COc1ccc(C(=O)Nc2nncs2)c(OC)c1,-24% (inactive),–
COc1ccc(OC)c2[nH]c(=O)c(CCNC(=O)C(C)(C)C)cc12,-8.4% (inactive),–
N/C(=N\c1nc2ccccc2o1)NC(=O)C(Cc1ccccc1)N1C(=O)c2ccccc2C1=O (centres undefined),-12% (inactive),–
Cc1noc(/C=C/N(C)C)c1S(=O)(=O)N1CCCC(C(=O)NCc2ccco2)C1 (centres undefined),-32.7% (inactive),–
Cc1ccc(CCn2c3c(c4ccccc42)CN(C)CC3)cn1,6.4% (inactive),–
CS(=O)(=O)N(Cc1nc2sc3c(c2c(=O)[nH]1)CCCC3)C1CCCCC1,-3.8% (inactive),–
COc1ccc(C2/C(=C(/O)c3ccc(OC(C)C)cc3)C(=O)C(=O)N2CCCN2CCOCC2)cc1 (centres undefined),10.9% (inactive),–
C=C(C)Cn1c(N2CCCC2)nc2c1c(=O)[nH]c(=O)n2C,-3.8% (inactive),–
O=P(c1cccs1)(c1cccs1)c1cccs1,-23.6% (inactive),–
O=C(OCCO)c1cc(Cl)c(C(=O)OCCO)cc1Cl,-15.8% (inactive),–
COc1nc(NCc2ccc(Cl)cc2)nc(OC)n1,-7.3% (inactive),–
O=C(Nc1c(-c2ccccc2)nc2c(Br)cc(Br)cn12)c1ccco1,17.7% (inactive),–
Cc1cccn2c(=O)c3cc(C#N)c(=O)n(CCCN4CCOCC4)c3nc12,-29% (inactive),–

SMILES,activation,activation [1]
Cn1c(SCC(=O)N2CCOCC2)nnc1-c1ccc(NC(=O)c2ccccc2F)cc1,2.6% (inactive),–
Fc1ccc2[nH]c3c(N4CCN(Cc5ccc6c(c5)OCO6)CC4)ncnc3c2c1,106% (active),116%
COc1ccc(CC(=O)n2nc(-c3cccnc3)nc2N)cc1,2.4% (inactive),–
Cc1ccc(-c2nc(CS(=O)CC(=O)N3CCN(c4ncccn4)CC3)c(C)o2)cc1 (centres undefined),-2.4% (inactive),–
COc1ccc(-c2noc(-c3cccc(OC)c3OC)n2)cc1OC,84.3% (active),77.6%
CC1(C)CC(=O)C(C=NCCC2=CCCCC2)=C(O)C1,-14.2% (inactive),–
Cc1nc2ccc(S(=O)(=O)NC(C(=O)N3CCCCCC3)C(C)C)cc2s1 (centres undefined),-9.8% (inactive),–
CCc1ccccc1N(CC(=O)NCCSCc1ccco1)S(C)(=O)=O,-204% (inactive),–
CCSC1(SCC)N=C(N)C2(C#N)C(c3ccccc3)NC(C)=CC12C#N (centres undefined),2.3% (inactive),–
COc1ccccc1-n1c(CNC(=O)c2ccccc2)nnc1SCC(=O)Nc1nnc(C)s1,-0.9% (inactive),–
O=C(c1cccc(C(=O)N2CCN(c3ccc(F)cc3)CC2)c1)N1CCN(c2ccc(F)cc2)CC1,46% (inactive),–
CN1CCN(c2cc(=O)n(-c3ccc(Cl)cc3)c(=O)[nH]2)CC1,-1.5% (inactive),–
O=P(O)(CN1CCCCC1)CN1CCCCC1,-3% (inactive),–
COC(=O)c1c(-c2ccc(C)cc2)csc1N,23% (inactive),–
CCOc1ccc(NC(=O)CSc2nc3c(c(=O)n2-c2ccccc2OC)SCC3)cc1,-5.9% (inactive),–
CCOC(=O)C1CCCN(C(=O)Cn2ncc3c(=O)oc4ccc(C)cc4c32)C1 (centres undefined),-8.1% (inactive),–
CCCCCCn1c(SCC(=O)c2ccccc2)nc2c1c(=O)[nH]c(=O)n2C,-26.5% (inactive),–
Cc1nnc(SCC(N)=O)n1CC1CCCO1 (centres undefined),-8.7% (inactive),–
Fc1ccc2nc(N3CCCCC3)sc2c1,-23.5% (inactive),–
Cc1cc(C)c(S(=O)(=O)NCCCN2CCOCC2)cc1Br,3.7% (inactive),–
COc1ccc(CCNC(=O)c2ccco2)cc1,-9.8% (inactive),–
Cc1ccc(-c2nn(-c3ccccc3)cc2CN(Cc2ccccc2)C(=O)CCC(=O)O)o1,-15.4% (inactive),–
O=S(=O)(NCc1ccccn1)c1ccc(F)cc1,-21.3% (inactive),–
Cc1cc(C(=O)N2CCN(c3ccccn3)CC2)c(C)o1,-7.8% (inactive),–
Cc1nc(C)c(C(=O)Nc2cccc(C)c2C)o1,-15.9% (inactive),–

SMILES,activation,activation [1]
c1ccc2c(c1)OCC(CNc1ncnc3nc[nH]c13)O2 (centres undefined),23.9% (inactive),–
Cc1noc(C)c1C(=O)OCC(=O)/C=C1\N(C)c2ccccc2C1(C)C,-18.5% (inactive),–
O=C(CCN1C(=O)COc2ccccc21)NCCCN1CCN(c2ccc(F)cc2)CC1,-29.7% (inactive),–
COC(=O)c1sc(NC(=O)c2ccc(OC)cc2OC)nc1C,108% (active),94.2%
COc1cc(-c2nc(-c3ccncc3)no2)cc(OC)c1OC,-7% (inactive),–
CC(C)Cc1cc(C(=O)NCCc2ccccc2)no1,20.9% (inactive),–
O=C(COc1ccc(Cl)cc1)Nc1ccccc1CO,0% (inactive),–
CCOC(=O)C1CCCN(C(=O)C2CCN(c3nnc(-n4cccc4)s3)CC2)C1 (centres undefined),-27.3% (inactive),–
C=CCSc1nnc(Cn2c(=O)sc3ccccc32)n1C,-13.4% (inactive),–
O=C(Nc1ccccc1C(F)(F)F)c1cc(-c2ccc(O)cc2)on1,89% (active),96.3%
CC(C)Oc1ccc(C(=O)Nc2cc(=O)n(C)c(=O)n2C)cc1,-4.5% (inactive),–
O=C1CC(c2cccc(Br)c2)C2=C(CCCC2=O)N1 (centres undefined),-6.5% (inactive),–
CC1CN(Cc2nc3c(c(=O)n(C)c(=O)n3C)n2Cc2cccc(Cl)c2)CC(C)O1 (centres undefined),-22.8% (inactive),–
CNC(=O)c1c(NC(=O)c2ccc(S(=O)(=O)N3CCOCC3)cc2)sc2c1CCC2,-19.6% (inactive),–
Cc1cc(NC(=O)CN2CCCCC2C)nc2c1c(=O)oc1ccccc12 (centres undefined),-16.9% (inactive),–
CCCOC(=O)CC1C(=O)NCCN1Cc1ccc(F)cc1 (centres undefined),-20.1% (inactive),–
Cc1ccccc1Cn1c(=O)[nH]c2ccccc21,1% (inactive),–
Cc1cccc(CC(=O)Nc2c3c(nn2-c2cccc(Cl)c2)CS(=O)C3)c1 (centres undefined),26.1% (inactive),–
CCOC(=O)CSC1=C(C#N)C(c2ccco2)C(C(=O)OCc2ccccc2)=C(C)N1 (centres undefined),11.9% (inactive),–
Cn1c2c(c(=O)n(C)c1=O)CN(Cc1ccco1)CN2,-5.4% (inactive),–
CCN1CCN(Cc2c(O)ccc3c(=O)c(-c4ccc(OC)c(OC)c4)c(C(F)(F)F)oc23)CC1,-27.2% (inactive),–
O=c1c(-c2ccc3c(c2)OCCO3)c(C(F)(F)F)oc2cc(O)cc(O)c12,84% (active),95.4%
Cc1ccc(-c2nc(COC(=O)c3c(C)noc3C)cs2)cc1,85.3% (active),98.2%
COc1ccc2nc(N3CCCC(O)C3)c(C#N)cc2c1 (centres undefined),16.4% (inactive),–
